Screening results (PubChem BioAssay)
Most compounds without a hit are left out; they make up all but 3.8% or so of the library.
HepG2 viability = HepG2 cytotoxicity, counter-screen for TGF-b inhibitors. HepG2 CAGA-GFP viability, ATP luminescence, 18 h. Potency, µM (titrated, usually from 46.1 µM), inactives show at the highest dose activity change, negative = cytotoxicity, hits mostly cytotoxic. actives 0.76% (n = 410,000)
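CellTiter-Glo luminescence gave cytotoxicity after 18 hours at 37 degrees C. The cells were HepG2 CAGA-GFP in 1% FBS DMEM, stimulated with 500 pg/mL TGF-beta after compound addition. %Activity was normalised to no-cell wells (complete cell-killing) and DMSO (no toxicity), and curves were fitted and classified.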
Nrf2 inh = Nrf2 pathway inhibition; A549 ARE-Fluc reporter, luciferase luminescence, 18-24 h; Potency, µM (series often up to 46 µM), for inactives: at the top dose activity change, negative = inhibition, most hits filed as inhibitors; actives 2.1% (n = 360,000); AID 504444; note: % is set by controls: 0 for no effect and ±100 for the full control effect; nearly all actives have a fitted effect of over 60% in size
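A549 ARE_Fluc cells (5000/well, 5% FBS OPTI-MEM) pre-incubated 2 h, then treated with compounds 18-24 h at 37C/5% CO2 in concentration-response. CellTiter-Fluor viability read first; BugLite luciferase luminescence after 15 min at room temperature gives Nrf2 activity.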
A549 viability = counter-screen for Nrf2 inhibitors: cytotoxicity in A549 cells; A549 ARE-Fluc cells, CellTiter-Fluor viability, 18-24 h; Potency, µM (highest dose often 46 µM), inactives show at the highest dose activity change, negative = cytotoxicity, usual class: inhibitors; actives 0.16% (n = 390,000); AID 504648; note: % is set by controls: 0 for no effect and ±100 for the full control effect
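A549 ARE-Fluc cells in 5% FBS OPTI-MEM, 5000 cells/well, rested 2 h then exposed to compounds in concentration-response for 18-24 h at 37 °C. Viability by CellTiter-Fluor fluorescence (Ex 405/Em 525) after 30 min; luciferase luminescence (BugLite, 15 min, RT) read afterwards.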
TGFb SMAD3 inh = TGF-b pathway inhibition. AID 588855. HepG2 CAGA-GFP TGF-b/SMAD3 reporter, GFP fluorescence, 18 h; TGF-beta stimulated, 500 pg/mL final. Potency, µM (titrated, usually from 46.1 µM), without a hit: top-dose activity, negative = inhibition, actives largely listed as inhibitors. actives 1.2% (n = 410,000); note: % is set by controls: 0 for no effect and ±100 for the full control effect; nearly all actives have a fitted effect of over 65% in size
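Inhibition of TGF-beta-driven CAGA-GFP reporter expression in HEPG2 cells is measured by cellular GFP fluorescence after 18 h stimulation with 500 pg/mL recombinant TGF-beta in 1% FBS medium at 37 degrees C.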
S2 tox = viability counter-screen for ATXN expression inhibitors | S2 cells (HEK-293 line with an ATXN2-luciferase reporter) viability, CellTiter-Fluor protease fluorescence, 24 h | Potency, µM (highest dose often 56.7 µM), actives largely listed as cytotoxic | actives 0.49% (n = 400,000) | AID 651635; note: nearly all actives have a fitted effect of over 40% in size
ATXN2 expr inh = inhibitors of ATXN2 expression; HEK-293 ATXN2-luciferase reporter, luminescence, 24 h; Potency, µM (highest dose often 57 µM), for the others: at the top dose activity change, negative = inhibition, actives largely listed as inhibitors; actives 0.72% (n = 360,000); note: % is set by controls: 0 for no effect and ±100 for the full control effect; nearly all actives have a fitted effect of over 55% in size
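qHTS (up to 57 uM final) was run with 24 h compound exposure of reporter cells at 37 °C. Each well was multiplexed: SteadyGlo luminescence measured ATXN2-luciferase expression after a fluorogenic Gly-Phe-AFC viability readout (25 uM final).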
Active calls of the source: *; i = inactive; ? = inconclusive; . = no result given; [ ] = dose if it differs, or a comment. Calls come from the whole dose curve; as a rule, active = well fitted curve in the direction sought with a large enough effect; inconclusive = small, poorly fitted or top-dose-only effect, or another doubt; inactive = no such curve, though single readings can be large; an effect the other way counts as inactive or inconclusive. Potency is the fitted concentration of half-maximal effect.

SMILES	HepG2 viability	Nrf2 inh	A549 viability	TGFb SMAD3 inh	S2 tox	ATXN2 expr inh
O=C(COc1ccc(Br)cc1)Nc1ccc(CN2CCOCC2)cc1	-26.9%	23.1µM*	-9.3%	?	i	-10.3%
O=C(C1CCCCC1)N1CCN(c2ccnc3cc(Cl)ccc23)CC1	-160.2%	20.6µM*	-4.4%	-23.9%	?	17.8µM*
Cc1ccc(C(=O)n2nc(-c3ccco3)nc2N)cc1	-4.0%	?	0.1%	0.7%	i	1.1%
C[C@]12C=CC(=O)C=C1CC[C@@H]1[C@H]3C[C@@H](O)[C@](O)(C(=O)CO)[C@@]3(C)C[C@H](O)[C@]12F	.	.	.	.	i	.
COC(=O)N/N=C/c1cc(Cl)c(OCc2ccccc2F)c(OC)c1	10µM*	-1.4%	-4.5%	-11.0%	i	-26.3%
CCCc1nc2ccccc2c(C(=O)OCC(=O)NCc2ccc3c(c2)OCO3)c1CC	-25.8%	20.6µM*	?	?	i	-21.3%
O=C(Cc1ccc(Cl)cc1)NN1C(=O)c2ccccc2C1=O	2.2%	1.4%	-5.5%	-14.8%	i	1.5%
O=C(O)c1ccc(CNC(=O)C23CC4CC(CC(C4)C2)C3)cc1	-4.7%	-2.5%	-0.5%	-14.8%	i	-1.8%
COc1ccccc1N/C(N)=N/c1nc(CSc2ccc(C)cc2)cc(=O)[nH]1	-3.3%	20.6µM*	-7.1%	-7.7%	i	2.1%
COCCNc1nc(NCCCN2CCCC2=O)c2sc(-c3ccccc3)cc2n1	-31.9%	.	.	-9.7%	?	-17.2%
Cc1cccc(Cc2c(C)nc3c(-c4ccccc4)c(C)[nH]n3c2=O)c1	-31.2%	5.8µM*	?	2.51µM*	?	12.6µM*
CCN(C(=O)COC(=O)CNS(=O)(=O)c1ccc(SC)c([N+](=O)[O-])c1)C1CCCCC1	-3.8%	4.9%	-4.2%	-29.0%	i	-8.6%
Cc1cc(=O)[nH]c2ccccc12	2.4%	-11.8%	0.2%	5.0%	i	13.3%
Cn1c2ccccc2c2ccc3c(c21)C(=O)C=CC3=O	-8.8%	-8.5%	-25.0%	0.0%	5.97µM*	?
CC(=O)Sc1nc(-c2ccccc2)[nH]c1S(=O)(=O)c1ccc(C)cc1	3.3%	7.3%	-3.5%	0.0%	i	6.6%
Oc1cccc(-c2nc(-c3cccs3)c(-c3cccs3)[nH]2)c1	-85.8%	11.8%	-1.5%	14.1µM*	.	.
COc1ccc(C2C3=C(CC(C)(C)CC3=O)OC(N)=C2[N+](=O)[O-])cc1 (centres undefined)	3.2%	12.4%	?	2.4%	i	.
O=S(=O)(/N=C(\Sc1ccccc1)c1ccccc1)c1ccc(Cl)cc1	0.3%	-7.0%	-8.1%	0.0%	i	-5.4%
COc1ccccc1C(=O)Nc1ccc2c(c1)CCCN2C(=O)c1ccccc1	12.6µM*	?	0.3%	2.5%	i	-13.9%
CCOC(=O)c1sc2nc(C)nc(NCc3ccc(Cl)cc3)c2c1C	-30.8%	18.4µM*	-16.9%	6.6%	i	-25.4%
COc1ccc(NC(=O)CCS(=O)(=O)c2nc(-c3cccs3)cc(C(F)(F)F)n2)cc1OC	-106.4%	5.5%[9.27 µM]	2.4%	15.8µM*	.	.
COc1ccc(C(=O)Sc2ccc(Cl)cc2)cc1OC	-19.6%	20.6µM*	?	31.0%	i	-10.0%
COc1ccc(CCN2C(=O)COc3ccccc3C2C(=O)Nc2c(C)cccc2C)cc1OC (centres undefined)	.	.	.	.	i	17.8%
COc1ccc(-c2cccc(C(=O)Nc3ccccc3C)c2)cc1	1.4%	-15.9%	2.9%	3.9%	i	-4.3%
C[C@H](NC(=O)c1[nH]cnc1C(=O)Nc1cccc(Cl)c1)c1ccccc1	-42.8%	?	-14.4%	?	?	-11.8%
SMILES	HepG2 viability	Nrf2 inh	A549 viability	TGFb SMAD3 inh	S2 tox	ATXN2 expr inh
CCCCNC(=S)N/N=C/C1=CCC2CC1C2(C)C (centres undefined)	1.7%	?	-1.3%	11.2µM*	i	2.0%
O=C(CCNC(=O)c1ccc([N+](=O)[O-])cc1)Nc1ccc(Cl)c(S(=O)(=O)N2CCOCC2)c1	2.6%	23.1µM*	1.8%	-22.5%	i	.
C/C(=C\c1ccc(N)cc1)c1nc2ccccc2[nH]1	-5.5%	?	-0.6%	-0.5%	i	48.4%
COc1ccnc(Oc2cccc(C(F)(F)F)c2)c1C(=O)N/C=N/OCc1ccccc1F	-22.8%	20.6µM*	-14.2%	-23.4%	i	?
CSCC[C@H](NC(=O)OC(C)(C)C)C(=O)N/N=C/c1cccc2cccnc12	-52.9%	20.4%	6.8%	-5.6%	i	28.2µM*
COc1ccccc1-c1ccc2c(c1)C(C)(Cc1ccc(OC(F)(F)F)cc1)C(=O)N2 (centres undefined)	-113.9%	.	.	?	?	?
NC(N)=NC(N)=NCCc1ccccc1	6.2%	13µM*	-5.8%	-2.8%	i	-4.6%
CC(Oc1ccccc1)C(=O)Nc1ccc(C(N)=O)cc1 (centres undefined)	1.0%	.	10.3%	-1.3%	i	8.9%
O=C1CC(c2ccccc2)CC(O)=C1C=NCc1ccccc1 (centres undefined)	3.0%	?	-4.2%	-9.7%	i	-1.3%
Cc1ccc(NC(=O)c2c(C)oc3ccc(O)c(CN(C)Cc4ccccc4)c23)c(C)c1	-21.9%	17.5%	-5.4%	.	.	.
CC(C)c1ccc(CN2CCC(Oc3ccc(C(=O)N4CCCC4)cc3)CC2)cc1	-41.1%	-27.1%	-6.8%	?	?	-18.4%
COc1ccc(OCCn2cc(C=O)c3ccccc32)cc1	-49.9%	0.8%	-5.9%	7.94µM*	i	-24.7%
COc1ccc(C(=O)NCCN2CCCC2)cc1	-12.7%	-6.3%	-0.2%	-3.6%	i	-4.9%
Cn1nccc1C(=O)Nc1ccc(Cl)cc1	8.5%	18.2%	12.2%	19.9%	i	7.4%
CCc1nnc(N/N=C/c2cccs2)n1N	-98.1%	5.4%	6.3%	12.6µM*	i	-9.5%
Cn1c(-n2cccc2)c(-c2c(-c3ccccc3)[nH]c3c2c(=O)[nH]c(=O)n3C)c(=O)[nH]c1=O	-6.6%	5.0%	-9.6%	1.3%	i	9.3%
COC(=O)[C@@H]1[C@@H](C#N)C2(c3ccccc3-c3ccccc32)N(c2ccc(Cl)cc2)N1C#N	-67.7%	-28.6%	-12.9%	?	28.2µM*	10µM*
C=CCn1c(C)cc(C(=O)CN2NS(=O)(=O)c3ccccc3C2=O)c1C	-11.4%	?	1.1%	?	?	.
